Screening results deposited in PubChem by National Center for Advancing Translational Sciences (NCATS).
An excerpt weighted towards active compounds, which were near 3.7% of everything screened.
ELG1 DNA repair – qHTS screen for small molecules that inhibit ELG1-dependent DNA repair in human embryonic kidney (HEK293T) cells expressing luciferase-tagged ELG1. HEK293T ELG1-luciferase reporter, luminescence, 16 h; DNA damage induced by 5-fluorouridine. Potency, µM (series often up to 46.1 µM), inactives show at the top dose activity change, negative = inhibition, most hits filed as inhibitors. 330,000 compounds, 2.3% hits. AID 504467, 2011; note: % is set by controls: 0 for no effect and ±100 for the full control effect; nearly all actives have a fitted effect of over 55% in size
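Luminescence from the luciferase reporter, measured 30 min after ONE-Glo reagent at room temperature, was the read-out. Beforehand, 2,000 cells per well were exposed for 16 hr at 37 °C to 5-fluorouridine together with compound or vehicle.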
A549 tox-1 – Nrf2 qHTS screen for inhibitors: counterscreen for cytotoxicity; A549 ARE-Fluc cells, CellTiter-Fluor viability, 18-24 h; Potency, µM (top dose mostly 46 µM), inactives show at the top dose activity change, negative = cytotoxicity, usual class: inhibitors; 390,000 compounds, 0.16% hits; AID 504648, 2011; note: % is set by controls: 0 for no effect and ±100 for the full control effect
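A549 ARE-Fluc cells in 5% FBS OPTI-MEM, 5000 cells/well, rested 2 h then exposed to compounds in concentration-response for 18-24 h at 37 °C. Viability by CellTiter-Fluor fluorescence (Ex 405/Em 525) after 30 min; luciferase luminescence (BugLite, 15 min, RT) read afterwards.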
Nrf2 ARE act – qHTS of Nrf2 Activators; AREc32 ARE-luciferase reporter (MCF7-derived line), luminescence, 24 h; 410,000 compounds, 0.31% hits; Potency, µM (doses to about 46.1 µM), without a hit: at the top dose activation, actives largely listed as activators; AID 624171, 2012; note: % of control where 0% means no effect; nearly all actives have a fitted effect of over 65% in size
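AREc32_Fluc, 1000 cells/well, OPTI-MEM + 5% FBS, o/n 37 deg C 5% CO2; 23 nL cpd by pin tool, 24 hr; Steady-Glo 30 min RT, luminescence.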
Nrf2 inh – Nrf2 qHTS screen for inhibitors | Potency, µM (highest dose often 46 µM), without a hit: at the highest dose activity change, negative = inhibition, actives largely listed as inhibitors | 360,000 compounds, 2.1% hits | A549 ARE-Fluc reporter, luciferase luminescence, 18-24 h; note: % is set by controls: 0 for no effect and ±100 for the full control effect; nearly all actives have a fitted effect of over 60% in size
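Nrf2 activity is the BugLite luminescence, read 15 min after reagent at room temperature, following CellTiter-Fluor cytotoxicity readout (30 min, 37C). Compound titrations were applied for 18-24 h to 5000 A549 ARE_Fluc cells/well in 5% FBS OPTI-MEM.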
FLuc counter 3 – Nrf2 qHTS screen for inhibitors: Purified Fluc Biochemical Counterscreen for Hit Validation. shares compounds with Nrf2 inh. purified firefly luciferase, luminescence inhibition. Potency, µM (titrated, usually from 57.5 µM), without a hit: at the highest dose activity change, negative = inhibition, actives largely listed as inhibitors. 1,400 compounds, 4% hits; note: % is set by controls: 0 for no effect and ±100 for the full control effect; nearly all actives have a fitted effect of over 65% in size
Target sequence (P08659 whole entry, looked up): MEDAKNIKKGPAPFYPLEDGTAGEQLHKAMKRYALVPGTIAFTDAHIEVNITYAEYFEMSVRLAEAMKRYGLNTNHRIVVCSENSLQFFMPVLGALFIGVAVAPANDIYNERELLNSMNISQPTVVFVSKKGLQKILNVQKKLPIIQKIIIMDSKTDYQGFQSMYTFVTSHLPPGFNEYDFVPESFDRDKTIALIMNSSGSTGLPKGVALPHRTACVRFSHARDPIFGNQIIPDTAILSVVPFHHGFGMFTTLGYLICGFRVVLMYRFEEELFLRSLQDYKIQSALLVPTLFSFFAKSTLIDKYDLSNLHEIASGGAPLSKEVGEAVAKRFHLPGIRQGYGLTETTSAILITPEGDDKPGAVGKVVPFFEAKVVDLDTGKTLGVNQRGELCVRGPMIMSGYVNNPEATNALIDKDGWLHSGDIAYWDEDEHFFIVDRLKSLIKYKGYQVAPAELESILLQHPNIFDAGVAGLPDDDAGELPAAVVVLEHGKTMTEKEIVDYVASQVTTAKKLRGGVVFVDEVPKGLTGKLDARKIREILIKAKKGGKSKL
A549 tox-2 – Nrf2 qHTS screen for inhibitors: A549 ARE-Fluc Cytotoxicity Counterscreen for Hit Validation; AID 720523, 2013; 1,400 compounds, 2% hits; shares compounds with Nrf2 inh; Potency, µM (doses to about 46.1 µM), inactives show top-dose activity change, negative = cytotoxicity, hits mostly inhibitors; A549 ARE-Fluc cells, cytotoxicity counterscreen;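 note: cells exposed to compounds for 18 to 24 hours; % is set by controls: 0 for no effect and ±100 for the full control effect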
ARE-Fluc inh – Nrf2 qHTS screen for inhibitors: Nrf2 A549 ARE-Fluc Confirmation Assay for Hit Validation | shares compounds with Nrf2 inh | Potency, µM (doses to about 46.1 µM), for inactives: at the highest dose activity change, negative = inhibition, most hits filed as inhibitors | A549 ARE-firefly luciferase reporter, luminescence | AID 720524, 2013 | 1,400 compounds, 74% hits; note: % is set by controls: 0 for no effect and ±100 for the full control effect; nearly all actives have a fitted effect of over 65% in size
* hit, by the source's call; ? = inconclusive; . = no result shown; ! = not confirmed by another sample; [ ] = dose if it differs, or a comment. Calls come from the whole dose curve; as a rule, active = well fitted curve in the direction sought with a large enough effect; inconclusive = small, poorly fitted or top-dose-only effect, or another doubt; inactive = no such curve, though single readings can be large; an effect the other way counts as inactive or inconclusive. Potency is the fitted concentration of half-maximal effect.

SMILES	ELG1 DNA repair	A549 tox-1	Nrf2 ARE act	Nrf2 inh	FLuc counter 3	A549 tox-2	ARE-Fluc inh
CCN(CC(=O)Nc1c(F)cccc1F)C(=O)CNC(=O)c1cccc(C)c1	11%	3%	2%	4%	.	.	.
Cc1ccc(/C=C/C(=O)c2ccc(O)cc2)cc1	?	-1%	?	1%	.	.	.
O=S(=O)(c1ccccc1Cl)N1CCCC1c1nc(-c2ccc(Cl)cc2)no1 (configuration not stated)	-13%	-15%	2%	5.8µM*	-8%	10%	13µM*
O=C(Nc1cccc(S(=O)(=O)N2CCOCC2)c1)c1cc2ccccc2o1	21%	?	3%	?	.	.	.
COCC(=O)N(CCc1ccccc1)Cc1cc2cc(C)ccc2nc1Cl	-13%	6%	0%	0%	.	.	.
CC1Cc2ccccc2N1c1ncnc(N)c1[N+](=O)[O-] (configuration not stated)	1.5µM*	-14%	-2%	4.6µM*	2%	-25%	8.2µM*
Cc1sc(NC(=O)CSc2nnc(-c3ccccc3)o2)c(C#N)c1C	-8%	-11%	3%	?	.	.	.
N#Cc1ccc(N2CCN(c3ccc(F)cc3)CC2)cc1	3%	1%	0%	?	3%	2%	9%
Fc1ccc2[nH]c3c(N4CCc5ccccc5C4)ncnc3c2c1	1.3µM*	?	4%	7.3µM*	-15%	-16%	.
COc1ccc(CN(C)Cc2nc(Cc3cccc(F)c3)no2)c2cccnc12	?	?	2%	3.3µM*	0%	-7%	?
CC[C@H](C)C(N)c1cn(C(CCCN=C(N)N)C(=O)N2CCNCC2)nn1 (some centres not stated)	7%	-5%	-1%	5%	.	.	.
COc1ccc2c(C(=O)NCc3ccc4c(c3)OCO4)c(-c3ccc(S(C)(=O)=O)cc3)sc2c1	?	?	0%	7.3µM*	-2%	?	16µM*
Cc1ccc(C)c(Cn2nnc(C(=O)NCc3ccc(Cl)cc3Cl)c2N)c1	.	-3%	-1%	4%	.	.	.
COc1ccc(/C=N/n2cnn(Cc3ccccc3Cl)c2=S)cc1	?	1%	0%	-3%	.	.	.
CCC(=O)[C@@]1(C)[C@H](C)C[C@H]2[C@@H]3CCC4=CC(=O)C=C[C@]4(C)[C@H]3[C@@H](O)C[C@@]21C	?	-9%	-1%	0.016µM*	3%	-9%	0.018µM*
N#CCCN(C(=O)COC(=O)CCNS(=O)(=O)c1ccccc1)c1ccccc1	4%	5%	0%	7%	.	.	.
CN(Cc1ccccn1)C(=O)c1cc(COc2ccc(F)c(F)c2)on1	.	.	9%	.	.	.	.
Nc1ccc(-c2cc3ccccc3oc2=O)cc1	15%	-1%	-2%	1.3µM*	8.5µM*	-1%	1.5µM*
COc1ccc2c(Sc3ccccc3)c(C(=O)NCc3cccc(OC)c3OC)[nH]c2c1	.	-3%	3%	9.2µM*	-9%	-8%	-1%
Cc1ccc(CN2C(=O)N/C(=C\c3cccn3-c3cccc(C(=O)O)c3)C2=O)cc1	-5%	?	0%	2.6µM*	-23%	-9%	-8%
CCc1nc(N)nc(N)c1-c1ccc(Cl)c([N+](=O)[O-])c1	.	-1%	8%	0.37µM*	1%	-5%	0.92µM*
Cc1ccc(OC(=O)c2cc(-c3ccc4c(c3)OCCO4)on2)cc1C	.	-3%	0%	-28%	.	.	.
COc1ccccc1N1CCN(C(=O)CSc2nc3ccccc3nc2Cc2ccc(C)cc2)CC1	.	-8%	0%	.	.	.	.
O=C(COC(=O)COc1ccccc1[N+](=O)[O-])NC1CCCCC1	13%	-5%	0%	4%	.	.	.
COc1ccc(CNc2ncnc3c2[nH]c2ccccc23)cc1	2.1µM*	-19%	8%	4.6µM*	?	-20%	5.2µM*
SMILES	ELG1 DNA repair	A549 tox-1	Nrf2 ARE act	Nrf2 inh	FLuc counter 3	A549 tox-2	ARE-Fluc inh
CCN(CC)S(=O)(=O)c1cc(NC(=O)C(=O)c2c(-c3ccccc3)cc3ccccn23)ccc1C	16µM*	.	2%	5.2µM*	2%	-11%	?
COc1ccc(CNC(=O)c2ccc(Cl)c(S(=O)(=O)N3CCOCC3)c2)cc1OC	?	?	-1%	1.3µM*	0%	5%	.
O=C(Nc1ccc(-c2nnc3n2CCCCC3)cc1)c1cc2ccccc2o1	?	-5%	1%	-27%	.	.	.
Cc1cc2c(s1)c1cnn(Cc3cc(F)c(F)c(F)c3)c(=O)c1n2C	.	-13%	.	12%	.	.	.
COc1cccc(CNC(=O)CCn2c(=O)c3cccn3c3cccnc32)c1	-4%	1%	?	1.2µM*!	-2%	-3%	7%
Cc1onc(-c2ccccc2)c1C(=O)NC(=S)NNC(=O)c1ccc(O)cc1O	?	-14%	0%	7.3µM*	-19%	-10%	5.8µM*
Cc1cc(C(=O)O)ccc1-n1c(C)cc(/C=C(/C#N)C(=O)Nc2ccccc2)c1C	1%	1%	0%	5.8µM*	-16%	-7%	?
CCCC1OC2CC3C4CCC5=CC(=O)C=CC5(C)C4C(O)CC3(C)C2(C(=O)O)O1 (configuration not stated)	-11%	-15%	0%	0.46µM*	-3%	-15%	1.3µM*
CCOC(=O)c1cccc(NC(=O)CSc2nc3ccccc3c(=O)n2CC)c1	-29%	-3%	0%	?	.	.	.
O=C(NCCc1ccc(F)cc1)c1ccc(Cl)c(S(=O)(=O)N2CCOCC2)c1	?	-9%	0%	8.2µM*	-12%	-8%	?
CC(=O)OC[C@@H]1CN(Cc2ccccc2)C[C@H](n2cnc3c(NCc4ccc(F)cc4)ncnc32)O1	.	.	5%	.	.	.	.
O=C(COC(=O)c1cc2ccccc2oc1=O)Nc1ccc(F)cc1F	?	2%	4%	24%	.	.	.
NS(=O)(=O)c1ccc(CCNc2ncnc3sccc23)cc1	?	-25%	0%	1.6µM*	-1%	2%	?
O=C(O)c1cccc(S(=O)(=O)Nc2ccccc2Oc2ccccc2)c1	.	.	0%	.	.	.	.
OC(c1ccccc1)(C1CCCCC1)C(CN1CCOCC1)c1ccccc1 (configuration not stated)	-8%	11%	5%	-13%	.	.	.
CCc1ccc(-n2c(=O)c3cccnc3n2CC(=O)Nc2cc(OC)ccc2OC)cc1	.	6%	-1%	10%	.	.	.
Cc1nc2ncnn2c(C)c1CCC(=O)NCc1ccccc1Cl	.	-7%	0%	2%	.	.	.
